These results are taken from PubChem BioAssay.

Assay [1] has as its system Plasmodium falciparum Sir2 (PF13_0152, Sir2A). Put plainly: Plasmodium falciparum Sir2A binding compounds – biochemical, small-molecule microarray, 635 nm fluorescence, primary screen (AID 1098).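 Note: score merges spot fluorescence intensity with its signal-to-noise ratio.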 Conditions: fluorescence 635 nm, higher = more signal.
Assay [2] can be described thus: probe aDKK1 binding to arrayed compounds – biochemical, biotinylated probe, 635/667 nm fluorescence, primary screen (AID 1099).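 Note: score merges 667nm spot fluorescence with signal to noise across triplicate slides; reference of the scale not given here.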 Conditions: small-molecule microarray, higher = more signal.
Assay [3] can be described thus: probe aCHRDL2 binding to arrayed compounds – biochemical, biotinylated probe, 635/667 nm fluorescence, primary screen (AID 1100). Conditions: small-molecule microarray, higher = more signal.
A short description of assay [4]: change in splice reporter luminescence, either direction, cell-based, HEK293, spliceosome inhibition project, primary screen (AID 1101).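 Note: HEK293 cells carrying a splicing-competent luciferase reporter gene; test concentration not given here.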 Conditions: HEK293 splicing luciferase reporter, 24 h, higher = more signal, called active from +8 up or from −8 down. In general terms: A reporter such as luciferase makes a cellular process visible.
Assay [5] addresses Fibroblast growth factor 10 (Homo sapiens) (UniProt O15520). The experiment in a line: compounds binding fibroblast growth factor 10 – biochemical, small-molecule microarray, 635 nm fluorescence, primary screen (AID 1102). Conditions: FGF10 binding, fluorescence 635 nm, higher = more signal.
Assay [6] relates to glycogen synthase kinase-3 (GSK3A per assay name; protocol says GSK3B). Put plainly: compounds binding glycogen synthase kinase-3 – biochemical, small-molecule microarray, 635 nm fluorescence, GSK3A, primary screen (AID 1103). Note: the record names both GSK3A and GSK3B. Conditions: fluorescence 635 nm, higher = more signal.
The target of assay [7] is Epidermal growth factor receptor (Homo sapiens) (UniProt P00533). Put plainly: compounds binding epidermal growth factor receptor – biochemical, small-molecule microarray, 635 nm fluorescence, primary screen (AID 1104).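 Note: score merges 667 nm emission intensity with spot signal to noise over triplicate slides.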 Conditions: EGFR binding, higher = more signal.
Sequence of Epidermal growth factor receptor (Homo sapiens) (P00533 whole entry, looked up): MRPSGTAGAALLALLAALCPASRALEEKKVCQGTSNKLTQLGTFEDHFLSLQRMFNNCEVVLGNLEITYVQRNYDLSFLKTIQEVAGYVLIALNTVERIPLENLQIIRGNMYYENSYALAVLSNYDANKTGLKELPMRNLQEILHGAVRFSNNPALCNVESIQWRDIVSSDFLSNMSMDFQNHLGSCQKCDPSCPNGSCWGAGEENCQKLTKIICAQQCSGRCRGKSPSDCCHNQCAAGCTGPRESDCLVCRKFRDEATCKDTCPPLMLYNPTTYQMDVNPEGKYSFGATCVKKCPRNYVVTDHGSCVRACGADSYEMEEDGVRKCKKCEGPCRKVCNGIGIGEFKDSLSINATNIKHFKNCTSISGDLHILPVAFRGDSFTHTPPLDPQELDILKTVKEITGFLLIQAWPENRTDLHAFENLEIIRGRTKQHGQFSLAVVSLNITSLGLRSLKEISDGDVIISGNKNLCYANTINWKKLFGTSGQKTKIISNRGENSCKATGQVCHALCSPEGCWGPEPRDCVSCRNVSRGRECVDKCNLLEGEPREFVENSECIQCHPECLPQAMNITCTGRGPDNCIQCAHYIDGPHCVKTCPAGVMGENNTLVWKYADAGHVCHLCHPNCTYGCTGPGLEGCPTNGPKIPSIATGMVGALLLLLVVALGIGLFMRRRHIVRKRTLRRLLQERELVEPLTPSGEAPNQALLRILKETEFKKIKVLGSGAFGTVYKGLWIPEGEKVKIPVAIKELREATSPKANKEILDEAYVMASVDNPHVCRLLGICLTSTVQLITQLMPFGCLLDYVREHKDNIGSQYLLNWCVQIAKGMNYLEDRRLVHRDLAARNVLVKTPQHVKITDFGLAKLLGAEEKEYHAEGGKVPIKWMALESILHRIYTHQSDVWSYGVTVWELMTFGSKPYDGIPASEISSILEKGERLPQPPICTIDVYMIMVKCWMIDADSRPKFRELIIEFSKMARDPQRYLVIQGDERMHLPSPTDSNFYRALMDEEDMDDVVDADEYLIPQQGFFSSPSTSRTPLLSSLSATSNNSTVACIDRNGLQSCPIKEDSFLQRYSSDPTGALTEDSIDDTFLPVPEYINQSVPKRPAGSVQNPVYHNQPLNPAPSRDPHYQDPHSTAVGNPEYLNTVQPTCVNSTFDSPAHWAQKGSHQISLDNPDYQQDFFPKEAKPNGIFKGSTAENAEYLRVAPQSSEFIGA
The target in assay [8] is Follistatin-related protein 3 (Homo sapiens) (UniProt O95633). The experiment in a line: compounds binding follistatin-related protein 3 – biochemical, small-molecule microarray, 635 nm fluorescence, primary screen (AID 1105).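 Note: score merges emission near 667 nm and signal to noise per printed spot across three slides.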 Conditions: FSTL3 binding, higher = more signal.
Sequence of Follistatin-related protein 3 (Homo sapiens) (O95633 whole entry, looked up): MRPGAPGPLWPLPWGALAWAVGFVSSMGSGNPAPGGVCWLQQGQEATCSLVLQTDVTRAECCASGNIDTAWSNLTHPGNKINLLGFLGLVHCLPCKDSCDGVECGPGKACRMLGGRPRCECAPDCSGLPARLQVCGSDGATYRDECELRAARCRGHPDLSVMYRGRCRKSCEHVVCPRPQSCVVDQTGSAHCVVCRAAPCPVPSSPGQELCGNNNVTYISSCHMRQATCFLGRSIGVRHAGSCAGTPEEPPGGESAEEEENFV
Assay [9] concerns the target Dickkopf-related protein 1 (Homo sapiens) (UniProt O94907). The experiment in a line: small molecules binding DKK1 protein – biochemical, small-molecule microarray, 635 nm fluorescence scan, primary screen (AID 1106).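 Note: score merges emission near 667 nm with signal to noise over three replicate slides.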 Conditions: higher = more signal.
The test system of assay [10] is Inhibin beta A chain (activin A). The experiment in a line: small molecules binding activin A – biochemical, small-molecule microarray, 635 nm fluorescence scan, primary screen (AID 1107).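 Note: mouse activin A protein probed at 4.33 µg/mL on printed slides; score merges bound-protein fluorescence near 667 nm with spot signal-to-noise.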 Conditions: INHBA, higher = more signal.

Structures are written as SMILES. Activity calls are given as the source filed them.

Sequence of Fibroblast growth factor 10 (Homo sapiens) (O15520 whole entry, looked up): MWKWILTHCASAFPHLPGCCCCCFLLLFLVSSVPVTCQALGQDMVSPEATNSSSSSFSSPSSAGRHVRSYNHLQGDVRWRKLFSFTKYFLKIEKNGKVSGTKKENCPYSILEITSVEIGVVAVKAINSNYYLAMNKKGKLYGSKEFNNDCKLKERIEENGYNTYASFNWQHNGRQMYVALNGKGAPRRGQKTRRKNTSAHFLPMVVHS
Sequence of Dickkopf-related protein 1 (Homo sapiens) (O94907 whole entry, looked up): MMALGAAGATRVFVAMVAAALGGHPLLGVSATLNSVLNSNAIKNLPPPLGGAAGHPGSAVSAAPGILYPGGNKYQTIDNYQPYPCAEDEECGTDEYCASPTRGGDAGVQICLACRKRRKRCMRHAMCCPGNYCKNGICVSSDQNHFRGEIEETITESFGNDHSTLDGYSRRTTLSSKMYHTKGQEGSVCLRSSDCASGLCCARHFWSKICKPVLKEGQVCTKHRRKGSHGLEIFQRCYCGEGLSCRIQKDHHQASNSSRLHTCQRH

Consider `CN1C(=O)C2C=CC(C(O)c3ccc(F)cc3)N(N3CCCCC3)C2C1=O` (stereo not given), for which the composite z-score in assay [1] is 1.56; in [2], 1.3; in assay [3], 1.33; in assay [5], 0.252; in assay [6], 0.432; in [7], -0.406. Further, the composite z-score was -0.0733 in assay [8], -1.3 in [9] and 1.23 in assay [10]. In assay [4], the z-score is 0.981 (inactive).
Regarding `CC(C)C(CO)N1C(=O)[C@@H]2[C@H]3C(=O)OCC=C[C@H]3OC23C=CCN(CCN2CCOCC2)C(=O)[C@@H]13` (stereo not given in full), the composite z-score was 1.15 in [1]; -0.385 in [2]; -0.538 in [3]; -0.505 in assay [5]; -0.118 in assay [6]; -0.409 in [7]. Moreover, the composite z-score was found to be 0.351 in assay [8], 0.286 in assay [9] and 0.934 in [10]. For the same compound, the z-score in [4] was 0.653 (inactive).
For the compound `C=C(COC)C(=O)CC[C@H](OC(=O)c1ccccc1-c1ccccc1C(=O)O)c1ccc(OCCO)cc1`, the composite z-score in assay [1] was 1.53; in assay [2], -0.203; in assay [3] it was 0.0518; in assay [5], 1.35; in assay [6] it was 0.667; in assay [7], -0.237. Moreover, the composite z-score is 1.05 in [8], 0.701 in assay [9] and 1.1 in assay [10]. Also, the z-score in assay [4] was 0.287 (inactive).
For `COC(=O)c1c(CC[C@@H](CO)NC(=O)N[C@@H](C)Cn2cc(C3(O)CCCC3)nn2)oc(C(C)=O)c1C(=O)OC`, the composite z-score in assay [1] is 0.513; in assay [2], -0.196; in assay [3], -0.206; in [5], 0.308; in assay [6] it was -0.161; in [7], 0.0477. The values for the composite z-score in assay [8], in [9] and in assay [10] were 0.104, -0.217 and -0.338, respectively. In addition, the z-score in assay [4] was -1.45 (inactive).
Take `CCCCC=C[C@@H](NC(=O)CCc1ccccc1)c1ccccc1`: the composite z-score in assay [1] was 0.956; in [2] it was 0.401; in assay [3], -0.0262; in [5], 0.919; in assay [6], 0.869; in [7] it was 0.51. Besides, the figures for the composite z-score in [8], in [9] and in assay [10] were 0.188, 0.248 and 0.724, respectively. The z-score in assay [4] was 11.9 (active).
As to `COc1ccc(CCNC(=O)[C@@H]2c3ccccc3C(=O)N(Cc3ccccc3)[C@H]2c2ccc(CO)cc2)cc1`, the composite z-score in assay [1] is 1.23; in assay [2], -0.0548; in [3], 0.693; in assay [5], 0.847; in assay [6] it was 0.432; in assay [7], -0.25. The composite z-score is 0.84 in assay [8], -0.0051 in assay [9] and 0.309 in assay [10]. Also, in [4], the z-score is -0.575 (inactive).
In the case of `[N-]=[N+]=NCc1ccccc1[C@H]1OC(c2ccc(OCCCO)cc2)=N[C@@]1(Cc1ccccc1N=[N+]=[N-])C(=O)NCCN1CCOCC1`, the composite z-score in assay [1] came to 0.879; in assay [2] it was 0.901; in [3], 1.15; in assay [5], 1.26; in assay [6], 1.3; in assay [7], 0.558. In addition, the composite z-score in assay [8] worked out at 1.32; in [9] it was 0.136; in assay [10], 0.511. Also, in assay [4], the z-score was -0.44 (inactive).
Turning to `C[N+](C)(C)CCCCCCNC(=O)[C@H]1C[C@H]2C(=O)N3CCC[C@H]3C(=O)N2[C@H]1c1cccc(OCCO)c1`, the composite z-score in [1] was 1.66; in assay [2], 0.273; in assay [3], -0.155; in assay [5], 0.755; in [6] it was 1.23; in assay [7] it was 0.907. For the same compound, the figures for the composite z-score in assay [8], in assay [9] and in [10] were 1.3, 0.705 and 0.959, respectively. The z-score in assay [4] is 0.592 (inactive).
With `CCCCC(O)C1C=CC2C(=O)N(Cc3ccccc3)C(=O)C2N1n1cnnc1` (stereo not given), the composite z-score in assay [1] is 0.769; in assay [2], -0.0884; in [3], 0.213; in assay [5], 0.303; in assay [6] it was 0.144; in [7] it was 0.188. Moreover, the composite z-score in [8] came out at 0.412; in assay [9], 0.178; in [10] it was 1.05. In addition, the z-score in assay [4] was -0.75 (inactive).
In the case of `COC(=O)C(CC#Cc1ccc2c(c1)[C@]1(C(=O)N2)[C@H](c2ccccc2OCCO)N2[C@H](c3ccccc3)[C@H](c3ccccc3)OC(=O)[C@H]2[C@@H]1C(=O)Nc1nc2ccccc2s1)C(=O)OC`, the composite z-score in assay [1] was 1.21; in assay [2], -0.0226; in assay [3], -0.0159; in assay [5], 1.3; in assay [6], 1.21; in assay [7], 0.312. The composite z-score in [8] turned out to be 0.806; in assay [9], 0.171; in assay [10], 0.245. Also, the z-score in assay [4] is -0.333 (inactive).
With `COc1ccc(CCNC(=O)[C@@H]2c3ccccc3C(=O)N(Cc3ccccc3C(F)(F)F)[C@H]2c2ccc(CO)cc2)cc1`, the composite z-score in [1] was 1.46; in assay [2] it was -0.0126; in [3] it was 0.946; in assay [5], 0.176; in [6] it was 0.013; in [7] it was -1.01. Further, the values for the composite z-score in assay [8], in assay [9] and in assay [10] were -0.348, -0.814 and 0.288, respectively. The z-score in assay [4] was 0.609 (inactive).
Take `C=CCC(OC(C)=O)[C@@H]1[C@@H](N(Cc2cc3ccccc3o2)C(=O)Cc2ccc(OC)cc2)c2cc(OCCCO)ccc2N1C(=O)c1ccc(-c2ccccc2)cc1` (stereo not given in full): the composite z-score was -0.297 in assay [1]; 0.068 in assay [2]; 0.63 in assay [3]; -0.185 in [5]; -0.158 in assay [6]; -0.426 in [7]. Besides, the composite z-score in assay [8] is -0.272; in [9], -0.45; in assay [10], 1.34. In addition, in assay [4], the z-score is -0.354 (inactive).
